Out of some 5,500 compounds screened, about 2,000 (36%) were called active. Roughly 18% stayed inconclusive and do not appear here. The list shows a part of the results. Unmarked numbers belong to inactive results. Rule as the data show it: active = normalized growth mostly below about 0.91 (no sharp cut-off); inconclusive = no clear call, values can overlap the other calls; inactive = mostly above about 0.92.
Experiment: chemical genetic growth profiling, strain panel (AID 1159580);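 also: tested at 20 µM; growth read once vehicle control cultures reached saturation at 30 °C; 1 = growth at the plate median or of vehicle wells; lower values mean less growth of the strain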
Conditions: growth OD
[1] = S. cerevisiae deletion strains, locus YAL013W, strain DEP1, stronger effect = lower value
[2] = S. cerevisiae deletion strains, locus YBR229C, strain ROT2, stronger effect = lower value
[3] = S. cerevisiae deletion strains, locus YDL101C, strain DUN1, stronger effect = lower value
[4] = S. cerevisiae deletion strains, locus YDL134C, strain PPH21, stronger effect = lower value
[5] = S. cerevisiae deletion strains, locus YDR150W, strain NUM1, stronger effect = lower value
[6] = S. cerevisiae deletion strains, locus YEL061C, strain CIN8, stronger effect = lower value
[7] = S. cerevisiae deletion strains, locus YGR078C, strain PAC10, stronger effect = lower value
[8] = S. cerevisiae deletion strains, locus YHR030C, strain SLT2, stronger effect = lower value
[9] = S. cerevisiae deletion strains, locus YHR087W, strain rtc3, stronger effect = lower value
[10] = S. cerevisiae deletion strains, locus YJR043C, strain POL32, stronger effect = lower value
[11] = S. cerevisiae deletion strains, locus YJR075W, strain HOC1, stronger effect = lower value
[12] = S. cerevisiae deletion strains, locus YKL190W, strain CNB1, stronger effect = lower value
[13] = S. cerevisiae deletion strains, locus YLR039C, strain RIC1, stronger effect = lower value
[14] = S. cerevisiae deletion strains, locus YLR058C, strain SHM2 (second series), stronger effect = lower value
[15] = S. cerevisiae deletion strains, locus YLR085C, strain ARP6, stronger effect = lower value
[16] = S. cerevisiae deletion strains, locus YLR262C, strain YPT6, stronger effect = lower value
[17] = S. cerevisiae deletion strains, locus YML094W, strain GIM5, stronger effect = lower value
[18] = S. cerevisiae deletion strains, locus YMR219W, strain ESC1, stronger effect = lower value
[19] = S. cerevisiae deletion strains, locus YMR263W, strain SAP30, stronger effect = lower value
[20] = S. cerevisiae deletion strains, locus YNL153C, strain GIM3, stronger effect = lower value
[21] = S. cerevisiae deletion strains, locus YNL298W, strain CLA4 (second series), stronger effect = lower value
[22] = S. cerevisiae deletion strains, locus YNL322C, strain KRE1, stronger effect = lower value
[23] = S. cerevisiae deletion strains, locus YNR030W, strain Alg12, stronger effect = lower value
[24] = S. cerevisiae deletion strains, locus YOL006C, strain TOP1, stronger effect = lower value
[25] = S. cerevisiae deletion strains, locus YPL055C, strain LGE1, stronger effect = lower value
[26] = S. cerevisiae deletion strains, locus YPL241C, strain CIN2, stronger effect = lower value
[27] = S. cerevisiae deletion strains, locus YPR135W, strain CTF4, stronger effect = lower value

Nc1ccccc1SCC(=O)Nc1c(F)cccc1F
normalized growth [1]: 0.982
normalized growth [2]: 0.998
normalized growth [3]: 0.979
normalized growth [4]: 1.04
normalized growth [5]: 0.977
normalized growth [6]: 1.03
normalized growth [7]: 1
normalized growth [8]: 0.938
normalized growth [9]: 1.05
normalized growth (S. cerevisiae deletion strains, locus YJL187C, strain SWE1, stronger effect = lower value): 1.03
normalized growth [10]: 0.975
normalized growth [11]: 1.01
normalized growth [12]: 1.01
normalized growth [13]: 0.672 (active)
normalized growth [14]: 1.02
normalized growth [15]: 0.985
normalized growth [16]: 0.595 (active)
normalized growth [17]: 0.955
normalized growth [18]: 0.998
normalized growth [19]: 1.01
normalized growth [20]: 1.01
normalized growth [21]: 1.03
normalized growth [22]: 1
normalized growth [23]: 1
normalized growth [24]: 0.903
normalized growth [25]: 0.994
normalized growth [26]: 0.977
normalized growth [27]: 1.02
normalized growth (S. cerevisiae strains, strain wild type, stronger effect = lower value): 1.01

O=C(Nc1ccccc1F)C(Cl)Cl
normalized growth [1]: 0.999
normalized growth [2]: 0.989
normalized growth (S. cerevisiae deletion strains, locus YCL061C, strain MRC1, stronger effect = lower value): 1
normalized growth [3]: 0.994
normalized growth [4]: 0.967
normalized growth [5]: 1.01
normalized growth [6]: 1.01
normalized growth [7]: 0.975
normalized growth [8]: 1.07
normalized growth [9]: 0.981
normalized growth [10]: 0.997
normalized growth [11]: 0.971
normalized growth [12]: 0.981
normalized growth [13]: 1.16
normalized growth [14]: 0.987
normalized growth [15]: 0.991
normalized growth [16]: 1.14
normalized growth [17]: 0.992
normalized growth [18]: 0.991
normalized growth [19]: 0.995
normalized growth [20]: 1.02
normalized growth [21]: 0.984
normalized growth [22]: 0.987
normalized growth [23]: 0.976
normalized growth [24]: 1.02
normalized growth [25]: 0.962
normalized growth [26]: 0.977
normalized growth [27]: 0.99

O=C(NC(=O)c1c(F)cccc1Cl)OCc1ccc(Cl)cc1Cl
normalized growth (S. cerevisiae deletion strains, locus YAR019C, strain CDC15, stronger effect = lower value): 0.987
normalized growth (S. cerevisiae deletion strains, locus YBL105C, strain PKC1, stronger effect = lower value): 0.981
normalized growth (S. cerevisiae deletion strains, locus YBR135W, strain CKS1, stronger effect = lower value): 0.975
normalized growth (S. cerevisiae deletion strains, locus YBR136W, strain MEC1, stronger effect = lower value): 0.984
normalized growth (S. cerevisiae deletion strains, locus YBR160W, strain CDC28, stronger effect = lower value): 0.976
normalized growth (S. cerevisiae deletion strains, locus YDL017W, strain CDC7, stronger effect = lower value): 0.99
normalized growth (S. cerevisiae deletion strains, locus YDL028C, strain MPS1, stronger effect = lower value): 0.978
normalized growth [3]: 0.989
normalized growth (S. cerevisiae deletion strains, locus YDL108W, strain KIN28, stronger effect = lower value): 0.976
normalized growth (S. cerevisiae deletion strains, locus YDL132W, strain cdc53, stronger effect = lower value): 0.984
normalized growth (S. cerevisiae deletion strains, locus YDL214C, strain PRR2, stronger effect = lower value): 0.879
normalized growth (S. cerevisiae deletion strains, locus YDR052C, strain DBF4, stronger effect = lower value): 0.978
normalized growth (S. cerevisiae deletion strains, locus YDR054C, strain cdc34, stronger effect = lower value): 0.979
normalized growth (S. cerevisiae deletion strains, locus YDR226W, strain ADK1, stronger effect = lower value): 0.983
normalized growth (S. cerevisiae deletion strains, locus YDR477W, strain SNF1, stronger effect = lower value): 0.915
normalized growth (S. cerevisiae deletion strains, locus YER123W, strain YCK3, stronger effect = lower value): 0.848
normalized growth (S. cerevisiae deletion strains, locus YER133W, strain GLC7, stronger effect = lower value): 0.893
normalized growth (S. cerevisiae deletion strains, locus YFL009W, strain cdc4, stronger effect = lower value): 0.985
normalized growth (S. cerevisiae deletion strains, locus YFL029C, strain CAK1, stronger effect = lower value): 0.987
normalized growth (S. cerevisiae deletion strains, locus YFR003C, strain YPI1, stronger effect = lower value): 0.98
normalized growth (S. cerevisiae deletion strains, locus YFR019W, strain FAB1, stronger effect = lower value): 0.941
normalized growth (S. cerevisiae deletion strains, locus YFR028C, strain CDC14, stronger effect = lower value): 0.988
normalized growth (S. cerevisiae deletion strains, locus YGR040W, strain KSS1, stronger effect = lower value): 0.9
normalized growth (S. cerevisiae deletion strains, locus YGR052W, strain FMP48, stronger effect = lower value): 0.9
normalized growth (S. cerevisiae deletion strains, locus YGR092W, strain DBF2, stronger effect = lower value): 0.831
normalized growth [8]: 0.63 (active)
normalized growth (S. cerevisiae deletion strains, locus YHR079C, strain IRE1, stronger effect = lower value): 0.873
normalized growth (S. cerevisiae deletion strains, locus YHR082C, strain KSP1, stronger effect = lower value): 0.95
normalized growth (S. cerevisiae deletion strains, locus YHR205W, strain SCH9, stronger effect = lower value): 0.731
normalized growth (S. cerevisiae deletion strains, locus YIL147C, strain SLN1, stronger effect = lower value): 0.986
normalized growth (S. cerevisiae deletion strains, locus YJL095W, strain BCK1, stronger effect = lower value): 0.845
normalized growth (S. cerevisiae deletion strains, locus YJL128C, strain PBS2, stronger effect = lower value): 0.927
normalized growth (S. cerevisiae deletion strains, locus YJL157C, strain FAR1, stronger effect = lower value): 0.878
normalized growth (S. cerevisiae deletion strains, locus YJR016C, strain ILV3, stronger effect = lower value): 0.974
normalized growth (S. cerevisiae deletion strains, locus YJR066W, strain TOR1 (second series), stronger effect = lower value): 0.869
normalized growth (S. cerevisiae deletion strains, locus YJR066W, strain TOR1, stronger effect = lower value): 0.884
normalized growth (S. cerevisiae deletion strains, locus YKL048C, strain ELM1, stronger effect = lower value): 0.905
normalized growth (S. cerevisiae deletion strains, locus YKL067W, strain YNK1, stronger effect = lower value): 0.9
normalized growth (S. cerevisiae deletion strains, locus YKL101W, strain HSL1, stronger effect = lower value): 0.863
normalized growth (S. cerevisiae deletion strains, locus YKL193C, strain SDS22, stronger effect = lower value): 0.985
normalized growth (S. cerevisiae deletion strains, locus YKL203C, strain TOR2, stronger effect = lower value): 0.914
normalized growth (S. cerevisiae deletion strains, locus YLR113W, strain HOG1, stronger effect = lower value): 0.71 (active)
normalized growth (S. cerevisiae deletion strains, locus YLR133W, strain CKI1, stronger effect = lower value): 0.876
normalized growth (S. cerevisiae deletion strains, locus YLR403W, strain SFP1, stronger effect = lower value): 0.854
normalized growth (S. cerevisiae deletion strains, locus YML070W, strain DAK1, stronger effect = lower value): 0.858
normalized growth (S. cerevisiae deletion strains, locus YMR001C, strain CDC5, stronger effect = lower value): 0.985
normalized growth (S. cerevisiae deletion strains, locus YMR205C, strain PFK2 (second series), stronger effect = lower value): 0.906
normalized growth (S. cerevisiae deletion strains, locus YMR277W, strain FCP1, stronger effect = lower value): 0.98
normalized growth (S. cerevisiae deletion strains, locus YNL006W, strain LST8, stronger effect = lower value): 0.983
normalized growth (S. cerevisiae deletion strains, locus YNL020C, strain ARK1, stronger effect = lower value): 0.818
normalized growth (S. cerevisiae deletion strains, locus YNL161W, strain CBK1, stronger effect = lower value): 0.974
normalized growth (S. cerevisiae deletion strains, locus YNL183C, strain NPR1, stronger effect = lower value): 0.875
normalized growth (S. cerevisiae deletion strains, locus YNL207W, strain RIO2, stronger effect = lower value): 0.966
normalized growth (S. cerevisiae deletion strains, locus YNL222W, strain SSU72, stronger effect = lower value): 0.978
normalized growth (S. cerevisiae deletion strains, locus YNL307C, strain MCK1 (second series), stronger effect = lower value): 0.828
normalized growth (S. cerevisiae deletion strains, locus YOL078W, strain AVO1, stronger effect = lower value): 0.983
normalized growth (S. cerevisiae deletion strains, locus YOL136C, strain PFK27, stronger effect = lower value): 0.851
normalized growth (S. cerevisiae deletion strains, locus YOR061W, strain CKA2, stronger effect = lower value): 0.899
normalized growth (S. cerevisiae deletion strains, locus YOR119C, strain RIO1, stronger effect = lower value): 0.961
normalized growth (S. cerevisiae deletion strains, locus YOR231W, strain MKK1, stronger effect = lower value): 0.835
normalized growth (S. cerevisiae deletion strains, locus YOR329C, strain SCD5, stronger effect = lower value): 0.978
normalized growth (S. cerevisiae deletion strains, locus YPL031C, strain PHO85, stronger effect = lower value): 0.887
normalized growth (S. cerevisiae deletion strains, locus YPL153C, strain RAD53, stronger effect = lower value): 0.914
normalized growth (S. cerevisiae deletion strains, locus YPL204W, strain HRR25, stronger effect = lower value): 0.867
normalized growth (S. cerevisiae deletion strains, locus YPL209C, strain IPL1, stronger effect = lower value): 0.979
normalized growth (S. cerevisiae deletion strains, locus YPL256C, strain CLN2, stronger effect = lower value): 0.711 (active)
normalized growth (S. cerevisiae deletion strains, locus YPR025C, strain CCL1, stronger effect = lower value): 0.976
normalized growth (S. cerevisiae deletion strains, locus YPR106W, strain ISR1, stronger effect = lower value): 0.966
normalized growth (S. cerevisiae deletion strains, locus YPR111W, strain DBF20, stronger effect = lower value): 0.949
normalized growth (S. cerevisiae deletion strains, strain NNK1, stronger effect = lower value): 0.977
normalized growth (S. cerevisiae deletion strains, strain TSCII, stronger effect = lower value): 0.979
